Reference: the supplement of paper PMC11150407
About 45 (2%) of roughly 3,000 compounds showed an effect of 50% or more. This excerpt belongs to a sample that is enriched for strong results.

These molecules were tested on MOLM1 and UCSD/AML1 (averaged) (assay: cell viability relative to DMSO control (POC); higher = less growth inhibition). Conditions: 1 µM; 72 h.
Method: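 Primary viability screen in the 3q26 EVI1-high AML cell lines MOLM1 and UCSD/AML1, compounds at 1 uM for 72 h. ATP CellTiter-Glo read-out given as percent viable over DMSO control (POC), averaged over duplicates. This mapping covers the TimTec NDL-3000 natural derivative library, whose compounds are identified by TimTec catalogue codes (ST...).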

Row | SMILES | cell viability
1 | CCOC(=O)c1c(CSCc2ccccc2)n(-c2ccccc2)c2cc(Br)c(OC)cc12 | 110%
2 | COc1cc(C(=O)Oc2ccccc2)cc(OC)c1OC | 108%
3 | Cc1ccc2occc(=O)c2c1 | 100%
4 | CCc1ccc(-c2cc(-c3cc(OC)c(OC)c(OC)c3)[nH]c(=O)c2C#N)cc1 | 96.9%
5 | CC(C)c1ccc(NC(=O)Cn2c(=O)cc(C(=O)N3CCc4ccccc4C3)c3ccccc32)cc1 | 97.1%
6 | COc1cc(C(=O)Nc2ccc(C(=O)NCc3ccccc3)cc2)cc(OC)c1OC | 87%
7 | N#CC1=C(N)Oc2cc(O)ccc2C1c1cccc([N+](=O)[O-])c1 (stereo not drawn) | 101%
8 | COc1ccc(C(=O)c2sc(Nc3ccc(F)cc3)nc2N)cc1OC | 101%
9 | CCOC(=O)N1CCc2[nH]c3ccc(Cl)cc3c2C1 | 89.6%
10 | Cc1ccc(-n2c(SCc3cccc(Cl)c3)nc3c(=O)[nH]cnc32)cc1 | 114%
11 | CC(=O)/C=C(\C)NC(C)C(=O)O (stereo not drawn) | 102%
12 | COc1ccc(/C=C/C(=O)c2ccccc2)cc1COc1ccc([N+](=O)[O-])cc1 | 101%
13 | Cc1ccc(NC(=O)CN2C(=O)S/C(=C/c3cc4c(cc3Cl)OCO4)C2=O)cc1 | 92%
14 | Cc1cc(C)c(NC(=O)Cn2c(=O)cc(C(=O)N3CCCCC3)c3ccccc32)c(C)c1 | 99.4%
15 | CC1CCc2nc(S[C@H]3CC(=O)[C@@H]4OC[C@H]3O4)nc(C(F)(F)F)c2C1 (stereo partly drawn) | 39.9%
16 | COc1cc(OC)cc(C(=O)Nc2ccccc2C(=O)Nc2ccccc2Cl)c1 | 95.1%
17 | COc1cc(C(=O)CCNc2ccc(F)cc2)cc(OC)c1OC | 78.3%
18 | COc1ccc(C(=O)/C=C/c2ccccc2)c(O)c1 | 101%
19 | COc1ccc(NC(=O)CSc2nc3c(=O)[nH]cnc3n2-c2ccc(C)cc2)cc1OC | 92.8%
20 | Cc1cc2c(c(O)c1-c1c(C)cc3c(c1O)/C(=C/Nc1c(C)n(C)n(-c4ccccc4)c1=O)C(=O)C(O)=C3C(C)C)/C(=C/Nc1c(C)n(C)n(-c3ccccc3)c1=O)C(=O)C(O)=C2C(C)C | 84.6%
21 | CCc1ccc(C2C(C#N)=C(N)Oc3cc(O)ccc32)cc1 (stereo not drawn) | 110%
22 | O=C(/C=C/c1ccccc1)c1ccc(O)cc1O | 96.7%
23 | O=C(O)c1cccc(Nc2nc(-c3ccc(Cl)cc3)nc3ccccc23)c1 | 90%
24 | CCOc1ccc(/C=C2/Oc3ccc(C(=O)OC)cc3C2=O)cc1OCC | 96.6%
25 | CCCCc1ccc(NC(=O)c2cc(OC)c(OC)c(OC)c2)cc1 | 49.6%
26 | COc1ccc(C2c3[nH]c4ccccc4c3CCN2CC(=O)Nc2ccc(C)cc2)cc1 (stereo not drawn) | 87.2%

Row | SMILES | cell viability
27 | N#CC1=C(N)Oc2[nH]c(=O)[nH]c(=O)c2C1c1ccccc1F (stereo not drawn) | 94.3%
28 | Cc1ccccc1C(=O)OCC1CCCN2CCCCC12.O.O.O.O.O.O.O=[N+]([O-])O.O=[N+]([O-])O.[Co] (stereo not drawn) | 104%
29 | COc1ccc(/C=C/C(=O)Oc2ccc(C(C)C)cc2)c(OC)c1 | 101%
30 | N#CC1=C(N)Oc2cc(O)ccc2C1c1ccccc1F (stereo not drawn) | 13.8%
31 | Cn1c(=O)c2c(nc3n2CC(C24CC5CC(CC(C5)C2)C4)=NN3CCO)n(C)c1=O | 106%
32 | COc1cc(C(=O)N2CCCc3cccc(OCCNC(C)=O)c32)cc(OC)c1OC | 98.7%
33 | COc1cccc(C=Nc2ccc3cc4ccc(N=Cc5cccc(OC)c5O)cc4nc3c2)c1O | 2.39%
34 | Cc1[nH]c2ccc(Br)cc2c1CCNC(=O)c1cccs1 | 100%
35 | O=c1cc(-c2ccc(Br)cc2)oc2ccc(Cl)cc12 | 96%
36 | Cc1ccc(C)c(-c2nc(CSc3nc4c(=O)[nH]cnc4n3C)c(C)o2)c1 | 103%
37 | O=C(/C=C/c1cccc([N+](=O)[O-])c1)c1ccc2c(c1)OCO2 | 98.1%
38 | O=C(/C=C/c1ccc2c(c1)OCO2)c1ccc2c(c1)OCCO2 | 104%
39 | C=C(C)C1CCC2(C)CCC3(C)C(CCC4C5(C)CCC(OC(C)=O)C(C)(C)C5CCC43C)C12 (stereo not drawn) | 102%
40 | O=C(N/N=C/c1cc(N=Nc2cccc3ccccc23)ccc1O)c1ccc2c(c1)OCO2 | 64.5%
41 | CCOC(=O)c1ccc2nc3c(=O)[nH]c(=O)nc-3n(CCc3ccc(OC)c(OC)c3)c2c1 | 99.7%
42 | CCOC(=O)CSc1nc2c(c(=O)[nH]c(=O)n2C)n1Cc1cccc(C)c1 | 100%
43 | O=C(/C=C/c1ccc(Cl)cc1Cl)c1cccc2ccccc12 | 95.1%
44 | O=c1cc(O)c2cc(Cl)ccc2o1 | 101%
45 | Cc1ccc(C(=O)N2N=C(c3c(-c4ccccc4)c4cc(Br)ccc4[nH]c3=O)CC2c2ccccc2)cc1 (stereo not drawn) | 100%
46 | COc1ccc(C(=O)/C=C2\C(=O)Nc3ccccc32)cc1OC | 52.3%
47 | CCOC(=O)CCc1n[nH]c(=O)[nH]c1=O | 88.1%
48 | CN1CCN(Cc2c(O)ccc3cc(-c4nc5ccccc5s4)c(=O)oc23)CC1 | 101%
49 | COc1ccc(NC(=O)CSc2nc3c(=O)[nH]cnc3n2-c2ccc(C)cc2)c(OC)c1 | 102%
50 | O=c1c(O)c(-c2ccc(F)cc2)oc2cc(Cl)ccc12 | 100%
51 | CCOc1ccc2oc(=O)cc(CN3CCN(CC(=O)Nc4cc(F)ccc4F)CC3)c2c1 | 98.5%
52 | COc1ccccc1CNC(=O)c1cc(OC)c(OC)c(OC)c1 | 100%

Row | SMILES | cell viability
53 | Cc1ccc2c(O)c([N+](=O)[O-])c(=O)oc2c1 | 103%
54 | CC1(C(=O)O)CCC2(C)CCC3(C)C(=CC(=O)C4C5(C)CCC(OC6OC(C(=O)O)C(O)C(O)C6OC6OC(C(=O)O)C(O)C(O)C6O)CC5CCC43C)C2C1.CC1(C(=O)O)CCC2(C)CCC3(C)C(=CC(=O)C4C5(C)CCC(OC6OC(C(=O)O)C(O)C(O)C6OC6OC(C(=O)O)C(O)C(O)C6O)CC5CCC43C)C2C1.CC1(C(=O)O)CCC2(C)CCC3(C)C(=CC(=O)C4C5(C)CCC(OC6OC(C(=O)O)C(O)C(O)C6OC6OC(C(=O)O)C(O)C(O)C6O)CC5CCC43C)C2C1.[Fe] (stereo not drawn) | 91.5%
55 | O=c1cc(C(Cl)(Cl)Cl)oc2ccc(Cl)cc12 | 7.16%
56 | COc1ccc(C(=O)CC2(O)C(=O)N(Cc3cccc4ccccc34)c3ccccc32)cc1OC (stereo not drawn) | 97.5%
57 | COC(=O)c1ccc2c(c1)C(=O)/C(=C/c1ccc(O)c(OC)c1)O2 | 84.6%
58 | COc1ccc(C(=O)c2sc(Nc3cccc(F)c3)nc2N)cc1OC | 96.9%
59 | CC(C)c1ccc(/C=C/C(=O)N2CCC3(O)CCCCC3C2c2ccc(F)cc2)cc1 (stereo not drawn) | 77.9%
60 | COc1cc(C(=O)NCC(C)NC(=O)c2cc(OC)c(OC)c(OC)c2)cc(OC)c1OC (stereo not drawn) | 99.3%
61 | COc1cc(C(=O)Nc2ccc3ncn(C)c3c2)cc(OC)c1OC | 93.9%
62 | COc1ccc(/C=C/C(=O)c2ccc(O)cc2C)cc1 | 22.5%
63 | O=C(/C=C/c1ccc([N+](=O)[O-])cc1)c1cccc2ccccc12 | 32.8%
64 | CCOC(=O)[C@H]1CCC(=O)N1 | 17.6%
65 | O=C(/C=C/c1ccc(O)cc1)c1ccc(O)cc1O | 102%
66 | COc1ccccc1NC(=O)c1ccc2c(c1)OCO2 | 94.7%
67 | COC(=O)C1=C(C)NC(SC)=C(C#N)C1c1cc(OC)c(OC)c(OC)c1 (stereo not drawn) | 18.3%
68 | Cc1ccc(-n2c(SCC(=O)Nc3ccccc3C(F)(F)F)nc3c(=O)[nH]cnc32)cc1 | 108%
69 | COC(=O)C1=C(C)NC2=C(C(=O)CCC2)C1c1cc(OC)c(OC)c(OC)c1 (stereo not drawn) | 94.9%
70 | COc1ccc(/C=C2\Oc3ccc(Br)cc3C2=O)cc1 | 97.7%
71 | COc1ccc(C=O)cc1COc1ccc2c(c1)CCC2 | 47.2%
72 | Cc1ccc(-n2c(SCc3cn4ccccc4n3)nc3c(=O)[nH]cnc32)cc1 | 98.3%
73 | O=C(CSc1nc2ccccc2c(=O)[nH]1)NCc1ccccc1Cl | 107%
74 | CCOc1cc2c(cc1OCC)C(c1cccc(F)c1F)NCC2 (stereo not drawn) | 86.1%
75 | CC(NC(=O)c1ccccc1)C(=O)O (stereo not drawn) | 99.5%
76 | N#CC1=C(N)Oc2cc(O)ccc2C1c1cccc(C(F)(F)F)c1 (stereo not drawn) | 22.1%
77 | COc1cc(C2C(C#N)=C(N)Oc3n[nH]c(-c4ccccc4)c32)cc(OC)c1OC (stereo not drawn) | 100%
78 | Cc1cc(=O)[nH]c(SCC(=O)Nc2cccc(C)c2C)n1 | 114%

Row | SMILES | cell viability
79 | Cc1ccc2oc(C(Cl)(Cl)Cl)cc(=O)c2c1 | 26.6%
80 | COc1cc(C(=O)Nc2ccc(CN3CCCC3)cc2)cc(OC)c1OC | 87.4%
81 | COc1ccc2c(=O)cc(C(Cl)(Cl)Cl)oc2c1 | 5.13%
82 | COc1cc(C2C(C#N)=C(N)Oc3n[nH]c(C)c32)ccc1O (stereo not drawn) | 110%
83 | O=C(CSc1nc2c(=O)[nH]cnc2n1-c1ccccc1)NC1CCCC1 | 91.7%
84 | CCOC(=O)c1ccc2[nH]c(=O)c(Cc3ccccc3)c(O)c2c1 | 97.9%
85 | COc1cc(C2C(C#N)=C(N)Oc3cc(N)ccc32)cc(OC)c1OC (stereo not drawn) | 13.5%
86 | COc1ccc(-c2cc(C(F)(F)F)nc(SC3CC(O)C4OCC3O4)n2)cc1OC (stereo not drawn) | 98.4%
87 | COCCN1C(=O)/C(=C\c2cc(OC)c(OC)c(OC)c2)C(C(=O)OC)=C1C | 101%
88 | COc1ccc(C(NS(=O)(=O)c2ccc(C)cc2)c2nccc3cc(OC)c(OC)cc23)cc1OC (stereo not drawn) | 98.4%
89 | Cc1ccc(-n2c(SCc3ccccc3F)nc3c(=O)[nH]cnc32)cc1 | 95.2%
90 | COc1ccc2c(O)c([N+](=O)[O-])c(=O)oc2c1 | 105%
91 | C=CCN(C(=O)CSc1nc2c(=O)[nH]cnc2n1-c1ccccc1)c1ccccc1 | 98%
92 | O=c1ccoc2ccccc12 | 93.1%
93 | CCOC(=O)CC[C@@H](C)[C@H]1CC[C@H]2[C@@H]3CC[C@@H]4C[C@H](O)CC[C@]4(C)[C@H]3C[C@H](O)[C@]12C | 86%
94 | O=C(O)/C=C/c1ccc([N+](=O)[O-])cc1 | 109%
95 | COc1cc(C(=O)Nc2ccccc2C(=O)Nc2ccccc2)cc(OC)c1OC | 36%
96 | COc1ccc(OC)c(NC(=O)c2cc(OC)c(OC)c(OC)c2)c1 | 85.9%
97 | O=C1CC(n2c(=O)oc3ccccc32)C2COC1O2 (stereo not drawn) | 14.7%
98 | COc1cc(C(=O)N2CCN(C(=O)c3cccc(Cl)c3)CC2)cc(OC)c1OC | 102%
99 | COc1ccc(/C=C2\CCc3ccccc3C2=O)cc1 | 94%
100 | Nc1nc2ncc(CNc3ccc(C(=O)N[C@H](CCC(=O)O)C(=O)O)cc3)nc2c(=O)[nH]1 | 102%
101 | COc1cc(C(=O)NCc2ccc3c(c2)OCO3)c(Br)c(OC)c1OC | 105%
102 | CN(C)c1ccc2cc3ccc(=[N+](C)C)cc-3oc2c1 | 3.15%
103 | O=C(/C=C/c1cccc(NC(=O)c2ccc(Br)cc2)c1)c1cccc(NC(=O)c2ccc(Br)cc2)c1 | 1.83%
